Data reported in PubChem BioAssay (NCI).
The panel holds about 83,000 compounds, 20% with a hit somewhere; the sample as a whole holds those more often.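 Negative percent growth values reflect cell death: -40 means 40% of the cells present at the start died, and -100 means all died.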 Unmarked numbers belong to inactive results. Active and inactive are the calls of the source. Rule for the calls: active = growth percent below 10; inactive = the rest.

Columns and labels:
Experiment in all cases: NCI-60 one-dose screen, 48 h (100 = growth as untreated, 0 = no growth, -100 = all killed)
[1] = tested on: SK-MEL-2 melanoma; settings: 10 µM unless noted
[2] = tested on: EKVX NSCLC; settings: 10 µM unless noted
[3] = tested on: SN12C renal; settings: 10 µM unless noted
[4] = tested on: UO-31 renal; settings: 10 µM unless noted
[5] = tested on: TK-10 renal; settings: 10 µM unless noted
[6] = tested on: ACHN renal; settings: 10 µM unless noted
[7] = tested on: CAKI-1 renal; settings: 10 µM unless noted
[8] = tested on: A498 renal; settings: 10 µM unless noted
[9] = tested on: CCRF-CEM leukemia; settings: 10 µM unless noted
[10] = tested on: MOLT-4 leukemia; settings: 10 µM unless noted
[11] = tested on: SR leukemia; settings: 10 µM unless noted
[12] = tested on: RPMI-8226 leukemia; settings: 10 µM unless noted
[13] = tested on: OVCAR-8 ovarian; settings: 10 µM unless noted
[14] = tested on: OVCAR-5 ovarian; settings: 10 µM unless noted
[15] = tested on: OVCAR-4 ovarian; settings: 10 µM
[16] = tested on: IGROV1 ovarian; settings: 10 µM unless noted
[17] = tested on: HS 578T breast; settings: 10 µM unless noted
[18] = tested on: NCI/ADR-RES ovarian; settings: 10 µM unless noted
[19] = tested on: SK-OV-3 ovarian; settings: 10 µM unless noted
[20] = tested on: OVCAR-3 ovarian; settings: 10 µM unless noted

Structure (SMILES) | growth [1] | growth [2] | growth [3] | growth [4] | growth [5] | growth [6] | growth [7] | growth [8] | growth [9] | growth [10] | growth [11] | growth [12] | growth [13] | growth [14] | growth [15] | growth [16] | growth [17] | growth [18] | growth [19] | growth [20]
CCN1CCN(CC(=O)Nc2nc3ccc(NCc4ccc(Cl)cc4)cc3s2)CC1 | 86.4% | 86.3% | 68.4% | 59.6% | 96.8% | 83.3% | 68.3% | 58.4% | 50% | 54.4% | 15.8% | 39.6% | 78% | 74.6% | 80.4% | 70.9% | 70.5% | 82.6% | – | –
C=C(C)[C@@H]1CC[C@]2(C)[C@H](CC[C@@H]3[C@@H]([C@@](C)(O)CCC=C(C)C)CC[C@]32C)[C@@]1(C)CCC(=O)O | -41.6% [100 µM] (active) | 8.69% [100 µM] (active) | -64.2% [100 µM] (active) | -93.1% [100 µM] (active) | 18.1% [100 µM] | 6.72% [100 µM] (active) | 2.11% [100 µM] (active) | -20.2% [100 µM] (active) | 0.565% [100 µM] (active) | -0.176% [100 µM] (active) | 21.4% [100 µM] | 0.565% [100 µM] (active) | 14.8% [100 µM] | 3.52% [100 µM] (active) | – | -24.2% [100 µM] (active) | -16.7% [100 µM] (active) | 6.42% [100 µM] (active) | 18.4% [100 µM] | -70.2% [100 µM] (active)
C=C(C)[C@@H]1CC[C@]2(C(=O)O)CC[C@]3(C)[C@H](CC[C@@H]4[C@@]5(C)C/C(=C/c6ccco6)C(=O)C(C)(C)[C@@H]5CC[C@]43C)[C@@H]12 | -76% [100 µM] (active) | -63% [100 µM] (active) | -70.6% [100 µM] (active) | -95.4% [100 µM] (active) | -58.5% [100 µM] (active) | -89.8% [100 µM] (active) | -69.6% [100 µM] (active) | -58.5% [100 µM] (active) | 3.44% [100 µM] (active) | -8.01% [100 µM] (active) | 31.9% [100 µM] | 2.97% [100 µM] (active) | -17.6% [100 µM] (active) | -44.4% [100 µM] (active) | – | -63.2% [100 µM] (active) | -1.95% [100 µM] (active) | -43.8% [100 µM] (active) | -54.2% [100 µM] (active) | -59.1% [100 µM] (active)
C#C[C@]1(O)CC[C@H]2[C@@H]3CC=C4c5nc(Nc6ccccc6[N+](=O)[O-])sc5CC[C@]4(C)[C@H]3CC[C@@]21C | 56.7% | 67.4% | 79.5% | 63.1% | 72.4% | 70.7% | 38.9% | 11.7% | 61.9% | 43.7% | 30.2% | 1.11% (active) | 85.7% | 70.4% | 84.9% | 67.2% | 21.4% | 75.8% | – | –
Cc1ccc(Cn2c(O)c(N=NC(=O)c3ccc(S(N)(=O)=O)cc3)c3ccccc32)cc1 | 109% | 103% | 96.9% | 73% | 106% | 93.3% | 92.9% | 86.8% | 106% | 93.8% | 104% | 91.7% | 92.7% | 109% | – | 107% | 101% | 108% | 109% | 107%
C=C(C)[C@@H]1CC[C@]2(C(=O)OC)CC[C@]3(C)[C@H](CC[C@@H]4[C@@](C)(CCc5nn[nH]n5)[C@H](C(=C)C)CC[C@]43C)[C@@H]12 | -60.8% [100 µM] (active) | 0.298% [100 µM] (active) | -45.6% [100 µM] (active) | -88.5% [100 µM] (active) | 8.06% [100 µM] (active) | 3.75% [100 µM] (active) | -17.2% [100 µM] (active) | -61.5% [100 µM] (active) | 1.92% [100 µM] (active) | 0.832% [100 µM] (active) | 21.7% [100 µM] | -0.796% [100 µM] (active) | 7.09% [100 µM] (active) | 5.88% [100 µM] (active) | – | -8.32% [100 µM] (active) | -31% [100 µM] (active) | -7.5% [100 µM] (active) | -2.47% [100 µM] (active) | -60.4% [100 µM] (active)
C=C(C)[C@@H]1CC[C@]2(C(N)=O)CC[C@]3(C)[C@H](CC[C@@H]4[C@@]5(C)C/C(=C/c6cccnc6)[C@H](O)C(C)(C)[C@@H]5CC[C@]43C)[C@@H]12 | -13.2% [100 µM] (active) | 33.8% [100 µM] | 20% [100 µM] | 12.2% [100 µM] | 32.5% [100 µM] | 9.24% [100 µM] (active) | 10.7% [100 µM] | 61.9% [100 µM] | 5.5% [100 µM] (active) | 1.99% [100 µM] (active) | 12.8% [100 µM] | 13.1% [100 µM] | 21.9% [100 µM] | 14.1% [100 µM] | – | 17.5% [100 µM] | 43.2% [100 µM] | 11.3% [100 µM] | 31.6% [100 µM] | 29.1% [100 µM]
CC1(C)CC[C@]2(C(=O)OC(=O)[C@]34CCC(C)(C)C[C@@H]3C3=CC[C@@H]5[C@@]6(C)CCC(=O)C(C)(C)[C@@H]6CC[C@@]5(C)[C@]3(C)CC4)CC[C@]3(C)C(=CC[C@@H]4[C@@]5(C)CCC(=O)C(C)(C)[C@@H]5CC[C@]43C)[C@H]2C1 | 76.1% [100 µM] | 81.3% [100 µM] | 55.8% [100 µM] | 59.9% [100 µM] | 95.3% [100 µM] | 73.8% [100 µM] | 45.6% [100 µM] | 95.6% [100 µM] | 44.4% [100 µM] | 41.5% [100 µM] | 65% [100 µM] | 61% [100 µM] | 59.8% [100 µM] | 98.3% [100 µM] | – | 84.4% [100 µM] | 57.3% [100 µM] | 69.5% [100 µM] | 72.9% [100 µM] | 74% [100 µM]
CCN(CC)c1ccc2cc(C(Nc3ccc(C)cc3)c3nnnn3C(C)(C)C)c(=O)oc2c1 (centres undefined) | 94.3% | 86.9% | 91.8% | 72.5% | 90.7% | 98.2% | 79.2% | 94.7% | 98.6% | 65.5% | 94.5% | 87.4% | 98.4% | 101% | – | 97.4% | 90.7% | 90.6% | 102% | 101%
C=C(C)[C@@H]1CC[C@]2(C(=O)NCCNCCNCCN)CC[C@]3(C)[C@H](CC[C@@H]4[C@@]5(C)CCC(=O)C(C)(C)[C@@H]5CC[C@]43C)[C@@H]12 | 56.4% [100 µM] | 11.4% [100 µM] | -88.5% [100 µM] (active) | -96.4% [100 µM] (active) | -77.7% [100 µM] (active) | -83.3% [100 µM] (active) | -8.79% [100 µM] (active) | 80.8% [100 µM] | -11.3% [100 µM] (active) | -16.3% [100 µM] (active) | 4.96% [100 µM] (active) | -30.7% [100 µM] (active) | -75% [100 µM] (active) | -44.1% [100 µM] (active) | – | -84.8% [100 µM] (active) | 47.8% [100 µM] | -73.3% [100 µM] (active) | 70.5% [100 µM] | -72.5% [100 µM] (active)
C=C(C)[C@@H]1CC[C@]2(C(N)=O)CC[C@]3(C)[C@H](CC[C@@H]4[C@@]5(C)CC[C@H](O)C(C)(C)[C@@H]5CC[C@]43C)[C@@H]12 | -31.2% [100 µM] (active) | -10.3% [100 µM] (active) | -45.8% [100 µM] (active) | -100% [100 µM] (active) | -69.8% [100 µM] (active) | -80.3% [100 µM] (active) | -64.3% [100 µM] (active) | -28.3% [100 µM] (active) | 3.11% [100 µM] (active) | 1.86% [100 µM] (active) | 15.5% [100 µM] | -19.8% [100 µM] (active) | -64.8% [100 µM] (active) | -21.6% [100 µM] (active) | – | -58.1% [100 µM] (active) | -1.7% [100 µM] (active) | -8.91% [100 µM] (active) | -45.7% [100 µM] (active) | -46.6% [100 µM] (active)
CC1(C)CC[C@]23CC[C@]4(C)[C@H](CC[C@@H]5[C@@]6(C)C/C(=C/c7ccncc7)C(=O)C(C)(C)[C@@H]6CC[C@]54C)[C@H]2[C@H]1OC3=O | 29.5% [100 µM] | 85.5% [100 µM] | 65.6% [100 µM] | 91.8% [100 µM] | 51.5% [100 µM] | 43.9% [100 µM] | 50.8% [100 µM] | 58.6% [100 µM] | 79.3% [100 µM] | 69.1% [100 µM] | 93.5% [100 µM] | 41.1% [100 µM] | 51.9% [100 µM] | 111% [100 µM] | – | 70.1% [100 µM] | -3.34% [100 µM] (active) | 64.4% [100 µM] | 47.7% [100 µM] | 85.2% [100 µM]
CC(C)(C)c1cc(C(=O)N2CCC(C(=O)NCCN)CC2)cc(C(C)(C)C)c1 | 97.4% | 84.7% | 89.5% | 93.3% | 98.4% | 108% | 80.7% | 56.6% | 94.8% | 98.5% | 98.4% | 94.4% | 99% | 98.9% | 105% | 95.6% | 92% | 104% | – | –
